Structures are written as SMILES. Results filed as inconclusive are left out. The source made the active and inactive calls. The call rests on the fitted dose curve; in most records, active means well fitted curve in the direction sought with a large enough effect; inconclusive means small, poorly fitted or top-dose-only effect, or another doubt; inactive means no such curve, though single readings can be large; an effect the other way counts as inactive or inconclusive.

Experiment [1] can be described thus: qHTS of pediatric cancer cell lines to identify multiple opportunities for drug repurposing: Confirmatory screen for BT-12 cells (AID 1347112). Further: nearly all actives have a fitted effect of over 55% in size. The settings on record: BT-12 rhabdoid tumor cells, viability; series mostly up to 45.9 µM. The gist of the method: (§1)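 Cells (500-1,000/well) in growth media were settled 5 h at 37 degrees C, then given compounds for 48 h. Viability was read as CellTiter-Glo luminescence. Primary runs used MIPE at 11 points (0.78 nM-46 µM) and NPC at 8 points (0.59 nM-46 µM); follow-ups used 11 points.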
Background: In qHTS, concentration-response curves come from the screen itself.

Experiment [2] in a line: qHTS of pediatric cancer cell lines to identify multiple opportunities for drug repurposing: Confirmatory screen for DAOY cells (AID 1347114). Further: nearly all actives have a fitted effect of over 65% in size. The settings on record: DAOY medulloblastoma cells viability, cytotoxicity qHTS; series mostly up to 45.9 µM. The gist of the method:
(§2)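 Viability measured as metabolically active cells via CellTiter-Glo luminescence following 48 hours of compound exposure, 11-point dilutions in confirmatory testing. 500-1,000 cells/well plated 5 hours before dosing; controls were DMSO and 2.3 µM bortezomib.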

A short description of experiment [3]: qHTS of pediatric cancer cell lines to identify multiple opportunities for drug repurposing: Confirmatory screen for NB-EBc1 cells (AID 1347115).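 Further: cells exposed to compound for 48 h before the viability read; nearly all actives have a fitted effect of over 45% in size.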 The settings on record: NB-EBc1 neuroblastoma cells, viability (cytotoxicity); series mostly up to 45.9 µM. The gist of the method: as §1
Experiment [4] can be described thus: qHTS of pediatric cancer cell lines to identify multiple opportunities for drug repurposing: Confirmatory screen for SJ-GBM2 cells (AID 1347116). Further: nearly all actives have a fitted effect of over 60% in size. The settings on record: SJ-GBM2 glioblastoma cells, viability; series mostly up to 45.9 µM. The gist of the method:
as §2

Experiment [5] is described as follows: qHTS of pediatric cancer cell lines to identify multiple opportunities for drug repurposing: Confirmatory screen for BT-37 cells (AID 1347117). Further: nearly all actives have a fitted effect of over 55% in size. The settings on record: BT-37 pediatric cancer cells, viability; series mostly up to 45.9 µM. The gist of the method:
as §1

A short description of experiment [6]: qHTS of pediatric cancer cell lines to identify multiple opportunities for drug repurposing: Confirmatory screen for TC32 cells (AID 1347118).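 Further: cells exposed to compound for 48 h before the read; nearly all actives have a fitted effect of over 65% in size.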 The settings on record: TC32 Ewing sarcoma cells viability qHTS; series mostly up to 45.9 µM. The gist of the method: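 Measured quantity: luminescence from CellTiter-Glo, reflecting metabolically active TC32 cells following 48 h of compound. Curves came straight from multi-point titrations, with 8 or 11 points in primary and 11 in confirmatory screening.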

A short description of experiment [7]: qHTS of pediatric cancer cell lines to identify multiple opportunities for drug repurposing: Confirmatory screen for MG 63 (6-TG R) cells (AID 1347119). Further: nearly all actives have a fitted effect of over 55% in size. The settings on record: MG-63 (6-TG resistant) osteosarcoma viability; series mostly up to 45.9 µM. The gist of the method: as §1
Experiment [8] is described as follows: qHTS of pediatric cancer cell lines to identify multiple opportunities for drug repurposing: Confirmatory screen for control Hh wild type fibroblast cells (AID 1347121). Further: nearly all actives have a fitted effect of over 70% in size. The settings on record: viability qHTS; series mostly up to 45.9 µM. The gist of the method:
as §1

Experiment [9] can be described thus: qHTS of pediatric cancer cell lines to identify multiple opportunities for drug repurposing: Confirmatory screen for Rh41 cells (AID 1347123).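 Further: 48 h compound exposure; nearly all actives have a fitted effect of over 60% in size.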 The settings on record: Rh41 rhabdomyosarcoma cells, viability/cytotoxicity qHTS; series mostly up to 45.9 µM. The gist of the method: as §1
A short description of experiment [10]: qHTS of pediatric cancer cell lines to identify multiple opportunities for drug repurposing: Confirmatory screen for SK-N-MC cells (AID 1347111).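 Further: cells exposed to compound for 48 h before the readout; nearly all actives have a fitted effect of over 70% in size.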 The settings on record: SK-N-MC cell viability; series mostly up to 45.9 µM. The gist of the method:
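Metabolically active cells were quantified by ATP-dependent luminescence (CellTiter-Glo, 15 min at room temperature) following 48 h treatment. Cells had been plated at 500-1,000 per well and settled for 5 h beforehand.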
Potency means the concentration at half of the fitted maximal effect.

Take `CS(=O)(=O)c1ccc(C(=O)C2C(=O)CCCC2=O)c([N+](=O)[O-])c1`: the Potency result in experiment [1], in experiment [2], in [3], in experiment [4], in experiment [5] and in experiment [6] was “inactive” each time. For the same compound, the Potency entry in [7], in experiment [8] and in [9] was “inactive” each time.
For `COc1cc([C@@H]2c3cc4c(cc3[C@@H](O)C3COC(=O)C32)OCO4)cc(OC)c1O` (stereo not given in full), the Potency in experiment [2] is 185 nM (active); in experiment [3] it was 3690 nM (active); in [5] it was 737 nM (active); in experiment [6] it was 585 nM (active); in [7] it was 293 nM (active). Also, the Potency result in experiment [4] and in [8] was “inactive” each time.
As for `CCCCCC[C@H]1C(=O)O[C@H](C)[C@H](NC(=O)c2cccc(NC=O)c2O)C(=O)O[C@@H](C)[C@@H]1OC(=O)CC(C)C`, the Potency is 46.5 nM (active) in [10]; 14.7 nM (active) in [3]; 117 nM (active) in experiment [6]; 13.1 nM (active) in experiment [7]; 16.5 nM (active) in [8].
Take `C[C@@]12OC(=O)[C@]1([C@@H](O)[C@@H]1C=CCCC1)NC(=O)[C@H]2CCCl`: the Potency in [1] is 2930 nM (active); in experiment [2], 657 nM (active); in [4] it was 737 nM (active); in [7], 293 nM (active); in experiment [8], 4140 nM (active); in [9], 329 nM (active).
As for `CCC(=O)OC1CCC2C3CCC4=CC(=O)CC[C@@]4(C)C3CC[C@]12C` (stereo not given in full), the Potency result in [1], in experiment [2], in experiment [3], in experiment [4], in experiment [5] and in experiment [7] was “inactive” each time. The Potency entry in [8] is “inactive”.
As for `CC=C(C)C(=O)N[C@@H](c1ccccc1)[C@@H](O)C(=O)O[C@H]1C[C@@]2(O)[C@@H](OC(=O)c3ccccc3)[C@@H]3[C@]4(OC(C)=O)CO[C@@H]4C[C@H](O)[C@@]3(C)C(=O)[C@H](OC(C)=O)C(=C1C)C2(C)C`, the Potency in experiment [10] was 36.9 nM (active); in [5] it was 52.2 nM (active); in experiment [7], 29.3 nM (active). Also, the Potency result in experiment [8] was “inactive”.
For the compound `Cc1c(C(=O)Nc2cccc(C(F)(F)F)c2)cc(-c2ccccc2)n1CCCN1CCOCC1`, the Potency was 26900 nM (active) in experiment [10]; 38000 nM (active) in experiment [2]; 42700 nM (active) in [3]; 42700 nM (active) in [5]; 21400 nM (active) in experiment [9].
Take `COc1ccc(C(=O)c2c(C)n(CCN3CCOCC3)c3cc(I)ccc23)cc1`: the results for the Potency in [2], in experiment [7] and in experiment [9] were 18500 nM (active), 14700 nM (active) and 9270 nM (active), respectively. In addition, in experiment [8], the Potency entry is “inactive”.
Turning to `CC(=Cc1csc(C)n1)[C@@H]1C[C@H]2O[C@@H]2CCC[C@H](C)[C@@H](O)[C@@H](C)C(=O)C(C)(C)[C@@H](O)CC(=O)O1`, the Potency is 20.8 nM (active) in experiment [10]; 13.1 nM (active) in experiment [2]; 104 nM (active) in [4]; 14.7 nM (active) in [6]; 16.5 nM (active) in experiment [7]; 36.9 nM (active) in experiment [9]. Further, the Potency entry in [8] is “inactive”.
Regarding `CO[C@H]1CCC(O[C@H]2C[C@H]([C@]3(C)CC[C@]4(C[C@H](O)[C@@H](C)[C@@H]([C@@H](C)C=C(C)C(=O)[C@H](C)C[C@H](C)C(=O)O)O4)O3)O[C@]3(O[C@@H]([C@H]4O[C@@](O)(CO)[C@H](C)C[C@H]4C)C[C@H]3C)[C@H]2C)O[C@H]1C` (stereo not given in full), the Potency in experiment [1] is 2930 nM (active); in [2], 20800 nM (active); in [7] it was 2080 nM (active); in experiment [9], 1470 nM (active).
Regarding `CC(=Cc1csc(C)n1)[C@@H]1C[C@H]2O[C@]2(C)CCC[C@H](C)[C@@H](O)[C@@H](C)C(=O)C(C)(C)[C@@H](O)CC(=O)O1`, the Potency in experiment [10] is 5.9 nM (active); in [2], 11.7 nM (active); in [5] it was 5.2 nM (active); in experiment [6], 3.7 nM (active); in experiment [7] it was 3.3 nM (active); in experiment [9], 10.4 nM (active).
`Cc1c(N)nc([C@H](CC(N)=O)NC[C@@H](N)C(N)=O)nc1C(=O)N[C@H](C(=O)N[C@@H](C)[C@H](O)[C@@H](C)C(=O)N[C@@H](C(=O)NCCc1nc(-c2nc(C(=O)NCCC[S+](C)C)cs2)cs1)[C@@H](C)O)C(O[C@H]1O[C@H](CO)[C@H](O)[C@@H](O)[C@@H]1O[C@H]1O[C@H](CO)[C@@H](O)[C@H](OC(N)=O)[C@H]1O)c1cnc[nH]1` (stereo not given in full): the Potency entry in experiment [4], in [8] and in experiment [9] was “inactive” each time.
In the case of `O=C1C(I)=CC(=C(c2cc(I)c(O)c(I)c2)c2ccccc2C(=O)O)C=C1I`, the Potency entry in [1], in [3], in experiment [5], in experiment [7] and in experiment [8] was “inactive” in each case. For the same compound, the Potency in [9] is 9270 nM (active).
`S=C(SSC(=S)N1CCCCC1)N1CCCCC1`: the Potency in [6] is 2610 nM (active); in [9] it was 329 nM (active). Besides, the Potency entry in experiment [8] is “inactive”.
Consider `C[C@]12Cc3cn[nH]c3C[C@@H]1CC[C@@H]1[C@H]2CC[C@@]2(C)[C@H]1CC[C@]2(C)O`, for which the Potency entry in experiment [3], in experiment [4], in experiment [7], in experiment [8] and in experiment [9] was “inactive” in each case.
For the compound `CCCN1CCO[C@@H]2c3cc(O)ccc3OC[C@@H]21`, the Potency result in [2], in [3], in [4], in experiment [7], in experiment [8] and in experiment [9] was “inactive” in each case.
As to `COC1=CC(C)=C[C@@H](C)[C@@H](O)[C@@H](C)CC(C)=CC=C[C@H](OC)[C@H]([C@@H](C)[C@@H](O)[C@H](C)[C@@]2(O)C[C@@H](O)[C@H](C)[C@@H](C(C)C)O2)OC1=O`, the Potency result in [2], in experiment [7], in experiment [8] and in [9] was “inactive” throughout.
For the compound `CC[C@H]1C=CC=CC[C@@H](C)[C@H](O)[C@@](C)(O)C(=O)[C@@H](C)[C@H](O)[C@@H](C)C(=O)[C@@H](C)[C@H](O)[C@@H](C)C=CC(=O)O[C@@H]2[C@@H](C)[C@H](CC1)O[C@]1(CC[C@H](C)[C@H](C[C@@H](C)O)O1)[C@H]2C`, the Potency in experiment [10] is 233 nM (active); in experiment [2] it was 3.7 nM (active); in [3] it was 208 nM (active); in [4], 20800 nM (active); in experiment [5], 58.5 nM (active); in [6] it was 1850 nM (active). Besides, the Potency in [7] and in [8] was 117 nM (active) in each case.
Take `O=C(O)COc1nc(Cl)c(Cl)cc1Cl`: the Potency result in experiment [1], in experiment [2], in experiment [3], in experiment [5], in [7] and in [8] was “inactive” in each case. In [9], the Potency entry is “inactive”.
Regarding `O=C(Nc1ccncc1)C(=O)c1cn(Cc2ccc(Cl)cc2)c2ccccc12`, the Potency in experiment [10] was 329 nM (active); in experiment [2], 293 nM (active); in [5], 827 nM (active); in experiment [6], 233 nM (active); in experiment [7], 369 nM (active); in experiment [9], 465 nM (active).
On to `CC=C(C)C(=O)O[C@H]1C(C)=C2[C@@H]3OC(=O)[C@@](C)(O)[C@@]3(O)[C@@H](OC(=O)CCC)C[C@](C)(OC(C)=O)[C@@H]2[C@@H]1OC(=O)CCCCCCC`, for which the Potency result in [10], in experiment [2], in experiment [3], in [5], in experiment [6] and in experiment [7] was “inactive” throughout. For the same compound, the Potency entry in experiment [8] and in [9] was “inactive” each time.

These data come from PubChem BioAssay (NCATS).
